# From PubChem BioAssay
# Activity calls are given as the source filed them. Unless noted, how the calls were made is not given here.
# Tests used:
# [1] = HepG2 liver cancer cell viability effects, profiling panel, resazurin fluorescence, 24 h, PK04 Diversity Set (AID 1172); settings: higher = more signal
# [2] = basal S. cerevisiae growth modulation, no modifier, primary screen, OD600, strain BY4716, 24 h, basal condition (AID 1173); settings: OD600, 24 h, higher = more signal, called active from +8 up or from −8 down
# [3] = MM1S myeloma cell viability, profiling panel, resazurin fluorescence, basal, 24 h, PK04 Diversity Set (AID 1174); settings: higher = more signal, called active from +8 up or from −8 down;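 further: MM1S multiple myeloma cell line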
# [4] = target: Dihydroorotate dehydrogenase (quinone), mitochondrial (Plasmodium falciparum (isolate 3D7)) (UniProt Q08210); test: PfDHODH enzyme inhibitors, primary screen, biochemical, C-terminal His tag, absorbance 600 nm (AID 1175); settings: DCIP absorbance 600 nm, higher = more signal, called active from +8 up or from −8 down;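 further: recombinant parasite enzyme with a five histidine tag at its C terminus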
# Dihydroorotate dehydrogenase (quinone), mitochondrial (Plasmodium falciparum (isolate 3D7)), sequence (Q08210 whole entry, looked up): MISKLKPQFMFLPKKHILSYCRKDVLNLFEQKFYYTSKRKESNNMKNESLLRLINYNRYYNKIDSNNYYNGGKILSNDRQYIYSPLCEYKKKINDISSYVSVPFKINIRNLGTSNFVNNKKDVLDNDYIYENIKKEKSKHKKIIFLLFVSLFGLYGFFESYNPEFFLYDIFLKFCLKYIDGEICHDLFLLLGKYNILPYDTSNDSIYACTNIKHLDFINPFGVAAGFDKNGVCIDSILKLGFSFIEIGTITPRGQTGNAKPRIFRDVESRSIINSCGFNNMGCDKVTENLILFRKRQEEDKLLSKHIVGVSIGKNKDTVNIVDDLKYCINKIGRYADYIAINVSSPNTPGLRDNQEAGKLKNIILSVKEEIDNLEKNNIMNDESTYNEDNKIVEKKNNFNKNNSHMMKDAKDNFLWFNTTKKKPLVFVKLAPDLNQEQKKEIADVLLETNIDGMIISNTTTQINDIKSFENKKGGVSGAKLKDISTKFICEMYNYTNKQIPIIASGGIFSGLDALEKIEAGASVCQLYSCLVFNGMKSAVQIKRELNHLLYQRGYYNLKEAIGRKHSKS
# [5] = P. aeruginosa biofilm formation inhibitors, primary screen, strain PAO1, LB-PBS medium, absorbance 600 nm (AID 1176); settings: P. aeruginosa PAO1 growth/biofilm, A600, 12 h; higher = more signal
# [6] = S. cerevisiae RM11-1a growth modifiers, primary screen, strain RM11-1a, OD600, basal, 24 h (AID 1177); settings: OD600, 24 h, higher = more signal, called active from +8 up or from −8 down;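 further: cultures grown under basal conditions with no added stressor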
# [7] = E. coli acrAB mutant growth effects, primary screen, E. coli filamentation inducers, strain DRC39, OD650, 24 h (AID 1178); settings: higher = more signal, called active from +8 up or from −8 down;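 further: growth measured as culture turbidity by optical density at 650 nm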
# [8] = E. coli acrAB mutant growth effects, primary screen, E. coli filamentation inducers, strain DRC39, OD650, 48 h (AID 1179);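 further: screen aims at cell division blockers that make cells filament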; settings: E. coli DRC39 delta-acrAB growth, higher = more signal, called active from +8 up or from −8 down
# [9] = RPMI8226 myeloma cell viability, profiling panel, resazurin fluorescence, basal, 24 h, PK04 Diversity Set (AID 1180); settings: higher = more signal;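 further: RPMI8826 multiple myeloma cell line at 5000 cells per well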
# [10] = target: E3 ubiquitin-protein ligase XIAP (Homo sapiens) (UniProt P98170); test: XIAP binders, primary screen, biophysical, small-molecule microarray, fluorescence 635 nm (AID 1181); settings: small-molecule microarray binding, higher = more signal;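 further: score merges 667 nm emission and signal to noise over triplicate slides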
# E3 ubiquitin-protein ligase XIAP (Homo sapiens), sequence (P98170 whole entry, looked up): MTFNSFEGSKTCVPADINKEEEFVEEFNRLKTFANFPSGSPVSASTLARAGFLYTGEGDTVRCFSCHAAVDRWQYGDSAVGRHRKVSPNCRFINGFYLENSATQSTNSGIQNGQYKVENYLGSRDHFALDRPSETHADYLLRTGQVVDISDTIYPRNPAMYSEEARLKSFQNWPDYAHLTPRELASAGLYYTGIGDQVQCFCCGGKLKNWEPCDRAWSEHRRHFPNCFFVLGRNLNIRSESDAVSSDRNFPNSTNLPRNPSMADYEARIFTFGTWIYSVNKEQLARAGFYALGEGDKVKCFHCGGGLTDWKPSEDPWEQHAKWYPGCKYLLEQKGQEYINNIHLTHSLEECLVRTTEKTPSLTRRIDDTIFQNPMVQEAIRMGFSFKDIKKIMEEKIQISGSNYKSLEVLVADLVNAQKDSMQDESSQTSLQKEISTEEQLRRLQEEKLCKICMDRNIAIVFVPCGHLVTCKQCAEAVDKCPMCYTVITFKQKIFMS
# [11] = test system: XIP peptide (Xip251-270) binding; test: small-molecule binders of XIP peptide, primary screen, biochemical, small-molecule microarray, fluorescence 635/667 nm, 0.1 µg/mL protein (AID 1182); settings: fluorescent protein binding, 635 nm, higher = more signal, called active from +8 up or from −8 down
# XIP peptide (Xip251-270) = test: small-molecule binders of XIP peptide, primary screen, biochemical, small-molecule microarray, fluorescence 635/667 nm, 0.5 µg/mL protein (AID 1183); settings: small-molecule microarray binding, fluorescence 635 nm; higher = more signal
# [12] = Plasmodium falciparum growth inhibition, primary screen, strain 3D7, DAPI fluorescence, 100 nL (AID 1184);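 further: parasites grown inside human red blood cells in medium with human serum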; settings: P. falciparum 3D7 growth, 3 d, higher = more signal
# [13] = target: Homeobox protein Hox-A13 (Mus musculus) (UniProt Q62424); test: inhibitors of HoxA13-DNA binding, primary screen, biochemical, fluorescence polarization, labeled oligonucleotide (AID 1185); settings: 15 min, higher = more signal, called active from +8 up or from −8 down
# Homeobox protein Hox-A13 (Mus musculus), sequence (Q62424 whole entry, looked up): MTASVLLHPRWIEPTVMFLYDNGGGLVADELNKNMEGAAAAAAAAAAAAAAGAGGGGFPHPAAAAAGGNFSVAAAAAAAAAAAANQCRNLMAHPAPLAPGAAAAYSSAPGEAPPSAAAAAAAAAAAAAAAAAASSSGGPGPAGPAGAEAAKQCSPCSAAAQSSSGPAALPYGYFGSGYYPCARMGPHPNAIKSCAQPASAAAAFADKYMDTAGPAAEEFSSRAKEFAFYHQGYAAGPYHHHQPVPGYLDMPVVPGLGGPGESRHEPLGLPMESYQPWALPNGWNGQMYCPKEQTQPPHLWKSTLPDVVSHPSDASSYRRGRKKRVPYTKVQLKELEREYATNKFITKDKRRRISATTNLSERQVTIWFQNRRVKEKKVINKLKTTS
# [14] = inhibitors of hydroxyurea-induced Chk1 phosphorylation, primary screen, imaging, HeLa, phospho-Chk1 antibody, percent positive cells (AID 1186); settings: hydroxyurea-induced phospho-Chk1 immunofluorescence imaging, higher = more signal
# [15] = inhibitors of hydroxyurea-induced Chk1 phosphorylation, primary screen, imaging, HeLa, phospho-Chk1 nuclear intensity (AID 1187); settings: hydroxyurea-induced phospho-Chk1 immunofluorescence imaging, higher = more signal
SMILES,z-score [1],z-score [2],z-score [3],composite z-score [4],z-score [5],z-score [6],z-score [7],z-score [8],z-score [9],composite z-score [10],composite z-score [11],composite z-score (XIP peptide (Xip251-270)),z-score [12],z-score [13],z-score [14],z-score [15]
COCCOC(=O)N1C(=O)[C@@]2(c3ccccc31)[C@H](C(=O)Nc1nc3ccccc3s1)[C@H]1C(=O)O[C@H](c3ccccc3)[C@H](c3ccccc3)N1[C@@H]2c1ccc(OCCO)cc1,0.353,1.42 (inactive),-0.477 (inactive),-0.691 (inactive),3.49 (inactive),1.75 (inactive),0.0253 (inactive),-0.383 (inactive),-0.162,0.0641,0.886 (inactive),0.805,-1.13,0.34 (inactive),-0.178 (inactive),-0.249 (inactive)
CS(=O)(=O)CCOC(=O)C1=CC(CCCO)=CC(c2cccs2)N(Cc2cc3c(cc2Br)OCO3)C=C1C(=O)OCCS(C)(=O)=O (centres undefined),1.13,-2.65 (inactive),0.209 (inactive),0.359 (inactive),0.142 (inactive),0.379 (inactive),0.571 (inactive),0.503 (inactive),0.0578,0.122,0.555 (inactive),0.634,-3.01,-2.91 (inactive),-0.169 (inactive),0.132 (inactive)
CN1C(=O)C2C=CC(C(O)c3ccccn3)N(Nc3ccccc3)C2C1=O (centres undefined),-1.03,0.727 (inactive),-0.467 (inactive),1.42 (inactive),1.28 (inactive),1.57 (inactive),-0.206 (inactive),-0.387 (inactive),-0.878,0.742,0.632 (inactive),0.325,0.0014,-7.19 (inactive),-0.827 (inactive),-1.12 (inactive)
N#Cc1ccc(NN2C(C(O)c3ccc([N+](=O)[O-])cc3)C=CC3C(=O)N(c4ccccc4)C(=O)C32)cc1 (centres undefined),-1.07,-0.203 (inactive),-0.55 (inactive),-0.0079 (inactive),1.23 (inactive),-0.487 (inactive),-0.685 (inactive),-0.418 (inactive),-1.08,-0.0391,0.311 (inactive),0.807,0.272,-4.27 (inactive),0.446 (inactive),0.5 (inactive)
O=C(NCc1ccccc1)[C@]1(CCS(=O)(=O)c2ccccc2)N=C(c2ccc(OCCCO)cc2)O[C@@H]1c1ccccc1,0.0669,1.08 (inactive),-0.866 (inactive),-0.549 (inactive),0.0937 (inactive),1.91 (inactive),0.79 (inactive),1.05 (inactive),0.253,0.323,0.605 (inactive),0.678,-2.18,-1.13 (inactive),-0.362 (inactive),-0.255 (inactive)
COCCOC(=O)N1C(=O)[C@@]2(c3cc(C#CCCO)ccc31)[C@H](c1ccccc1OCCO)N1[C@H](c3ccccc3)[C@H](c3ccccc3)OC(=O)[C@H]1[C@@H]2C(=O)N1CCN(c2ncccn2)CC1,-0.0071,1.42 (inactive),-0.285 (inactive),-0.465 (inactive),1.6 (inactive),2.18 (inactive),-0.0933 (inactive),-0.27 (inactive),-0.803,-0.0304,0.377 (inactive),0.783,-1.89,-1.16 (inactive),-0.0825 (inactive),-0.157 (inactive)
CN(C)CCCCCCNC(=O)[C@H]1C[C@H]2C(=O)N[C@@H](CCCCN)C(=O)N2[C@H]1c1ccc(O)cc1,-0.807,0.293 (inactive),-0.249 (inactive),1.31 (inactive),0.808 (inactive),0.0384 (inactive),-0.108 (inactive),0.267 (inactive),0.263,2.64,5.07 (inactive),0.937,-0.511,-0.281 (inactive),-0.111 (inactive),0.501 (inactive)
CCOC(=O)C1=CCC(C(C)(C)C)N(S(=O)(=O)c2ccc(C)cc2)C1 (centres undefined),-0.462,0.586 (inactive),-0.0359 (inactive),0.406 (inactive),-0.321 (inactive),1.29 (inactive),-0.021 (inactive),-0.52 (inactive),-0.719,-0.0476,0.548 (inactive),0.806,-0.797,-4.56 (inactive),-1.42 (inactive),-1.98 (inactive)
COc1ccc([Si](C)(C)[C@@H]2[C@@H](CCn3cc([C@H](O)c4ccccc4)nn3)O[C@]3(C(=O)N(Cc4cccc(N5CCOC5=O)c4)c4ccccc43)[C@H]2C)cc1,0.194,-0.611 (inactive),-2.91 (inactive),0.539 (inactive),1.35 (inactive),1.98 (inactive),1.44 (inactive),1.45 (inactive),-0.424,-0.102,0.672 (inactive),0.168,-2.33,-2.64 (inactive),-0.862 (inactive),0.0282 (inactive)
C[C@]1(C(=O)NCc2ccccc2)c2ccccc2C(=O)N(Cc2ccc(OC(F)(F)F)cc2)[C@H]1c1ccc(CO)cc1,0.333,-1.51 (inactive),1.51 (inactive),-0.482 (inactive),0.609 (inactive),-0.593 (inactive),1 (inactive),0.806 (inactive),1.19,-0.0872,0.379 (inactive),0.317,-2.01,-3.67 (inactive),-0.347 (inactive),-0.341 (inactive)
O=C(CCN1CCOCC1)c1cccc(O)c1,1.19,-0.804 (inactive),-1.43 (inactive),-1.44 (inactive),-0.407 (inactive),-1.07 (inactive),0.251 (inactive),0.737 (inactive),-1.6,0.226,1.55 (inactive),0.421,-1.5,-2.35 (inactive),-0.111 (inactive),0.114 (inactive)
O=C1OCCC=C[C@H]2OC34C=CCN(Cc5ccccc5)C(=O)[C@H]3N(CCCO)C(=O)[C@@H]4C12 (some centres undefined),0.35,-0.625 (inactive),1.33 (inactive),-1.01 (inactive),0.152 (inactive),-0.0921 (inactive),-0.638 (inactive),0.129 (inactive),0.165,-0.0116,0.17 (inactive),-0.461,-2.21,-4.21 (inactive),-0.16 (inactive),-0.035 (inactive)
COc1ccc([Si](C)(C)[C@@H]2[C@@H](CC(=O)N(CCO)Cc3ccccc3)O[C@]3(C(=O)N(C)c4ccccc43)[C@H]2C)cc1,-1.36,-0.599 (inactive),-1.64 (inactive),-0.688 (inactive),0.708 (inactive),0.975 (inactive),-0.284 (inactive),-0.896 (inactive),-1.49,-0.0853,1.74 (inactive),0.626,-1.55,-6.65 (inactive),-0.36 (inactive),-1.47 (inactive)
[N-]=[N+]=NCc1ccccc1C[C@]1(C(=O)O)N=C(c2ccc(OCCCO)cc2)O[C@H]1c1ccccc1,0.922,-2.17 (inactive),0.111 (inactive),0.732 (inactive),0.755 (inactive),-0.923 (inactive),-0.168 (inactive),-0.429 (inactive),0.525,-0.0482,1.06 (inactive),0.228,-0.296,-5.85 (inactive),0.109 (inactive),0.0605 (inactive)
CC(C)N1CC=CC23O[C@@H]4C=CCOC(=O)[C@@H]4[C@H]2C(=O)N(CCO)[C@@H]3C1=O (some centres undefined),0.545,0.684 (inactive),0.813 (inactive),-1.12 (inactive),0.0683 (inactive),0.445 (inactive),0.173 (inactive),0.0539 (inactive),0.393,0.0368,-0.145 (inactive),-0.014,0.74,-2.98 (inactive),-0.514 (inactive),-0.419 (inactive)
COCCOC(=O)N1C(=O)[C@@]2(c3cc(C#CCNC(N)=O)ccc31)[C@H](c1ccc(OCCO)cc1)N1[C@H](c3ccccc3)[C@H](c3ccccc3)OC(=O)[C@H]1[C@@H]2C(=O)N1CCc2cc(OC)c(OC)cc2C1,0.358,2.29 (inactive),0.296 (inactive),-0.597 (inactive),2.26 (inactive),3.21 (inactive),0.583 (inactive),0.582 (inactive),0.665,-0.0999,-0.254 (inactive),0.229,-0.605,1.91 (inactive),-0.102 (inactive),0.15 (inactive)
COCCCNC(=O)[C@@]1(c2ccc([N+](=O)[O-])cc2)CC(=O)N(CC23CC4CC(CC(C4)C2)C3)[C@@H]1c1ccc(CO)cc1,-1.04,-0.67 (inactive),-1.62 (inactive),0.431 (inactive),0.981 (inactive),-0.24 (inactive),0.788 (inactive),0.351 (inactive),-1.96,0.0374,0.0335 (inactive),0.697,-0.0493,-5.17 (inactive),-0.687 (inactive),-0.404 (inactive)
COC(=O)[C@@]1(Cc2ccc(OC)cc2)[C@H]2c3cc(C(=O)N4CCCC4)n(CCc4c[nH]c5cc(F)ccc45)c3C[C@H]2CN1C(=O)c1ccccc1,-0.679,1.15 (inactive),-0.502 (inactive),0.461 (inactive),0.964 (inactive),0.473 (inactive),-0.29 (inactive),-0.141 (inactive),-0.642,0.172,1.31 (inactive),0.687,-1.66,0.828 (inactive),0.527 (inactive),0.598 (inactive)
CCN(CC)c1ccc(N2CC=CC34O[C@@H]5C=CCCOC(=O)C5[C@H]3C(=O)N(CCCCCO)[C@@H]4C2=O)cc1 (some centres undefined),1.72,-0.8 (inactive),0.974 (inactive),-0.644 (inactive),0.165 (inactive),-0.866 (inactive),2.21 (inactive),2.23 (inactive),1.16,0.354,0.235 (inactive),-0.782,0.315,-5.22 (inactive),0.234 (inactive),0.711 (inactive)
